Test results published in PMC11995724, “Antibiotic target discovery by integrated phenotypic and activity-based profiling of electrophilic fragments” (Cell chemical biology, 2025).
Out of some 3,200 compounds screened, about 110 (3.4%) showed an effect of 50% or more. What follows is part of a selection rich in strong results, with near analogues and random picks from the rest.

Each compound was assayed on T1, V. cholerae SAD30. Conditions: relative growth, OD600, LB; 25 µM; inhibitor.
T1 construct: SAD30
Design: species or system S. aureus MSSA476 (TSB) or V. cholerae SAD30 (LB); 384-well bacterial growth screen at 25 uM, OD600 relative to DMSO control

Compound | % of control remaining [%]
C=CC(=O)N[C@H]1CCN(S(=O)(=O)c2ccccc2)C1 [3-P11, N-[(3S)-1-(benzenesulfonyl)pyrrolidin-3-yl]prop-2-enamide] | 106.205
Cc1ccc(-n2c(C)cc(C(=O)CCl)c2C)cc1F [10-C06, 2-chloro-1-[1-(3-fluoro-4-methylphenyl)-2,5-dimethyl-1H-pyrrol-3-yl]ethan-1-one] | 94.9153
CC(C)NC(=O)C(C#N)=Cc1c(Cl)nc2ccccn12 [9-A11, 3-{2-chloroimidazo[1,2-a]pyridin-3-yl}-2-cyano-N-(propan-2-yl)prop-2-enamide] | 91.8423
O=C(CCl)c1c[nH]c2ccncc12 [10-K05, 2-chloro-1-{1H-pyrrolo[3,2-c]pyridin-3-yl}ethan-1-one] | 101.305
N#CC(=Cc1cnc(-c2ccccc2)nc1)C(=O)NCc1ccco1 [9-M14, 2-cyano-N-[(furan-2-yl)methyl]-3-(2-phenylpyrimidin-5-yl)prop-2-enamide] | 95.2413
O=C(CCl)c1ccc(Oc2ccccc2)cc1 [10-G20, 2-chloro-1-(4-phenoxyphenyl)ethan-1-one] | 25.2484
O=C(CCl)c1cc2c3c(c1)CC(=O)N3CCC2 [10-G16, 6-(2-chloroacetyl)-1-azatricyclo[6.3.1.0,4,12]dodeca-4(12),5,7-trien-2-one] | 27.7421
CCCCNC(=O)C(C#N)=Cc1ccc2c(c1)OCCO2 [9-G11, N-butyl-2-cyano-3-(2,3-dihydro-1,4-benzodioxin-6-yl)prop-2-enamide] | 85.724
Cc1cc(C(=O)CCl)c(F)cc1F [10-O03, 2-chloro-1-(2,4-difluoro-5-methylphenyl)ethan-1-one] | 34.9114
Cc1ccccc1-n1c(C)cc(C(=O)CCl)c1C [10-H20, 2-chloro-1-[2,5-dimethyl-1-(2-methylphenyl)-1H-pyrrol-3-yl]ethan-1-one] | 100.526
CC(Cl)C(=O)N(C)C[C@@H]1C[C@H](F)CN1c1ccnc(N(C)C)n1 (stereo partly drawn) [7-K16, 2-chloro-N-{[(2S,4S)-1-[2-(dimethylamino)pyrimidin-4-yl]-4-fluoropyrrolidin-2-yl]methyl}-N-methylpropanamide] | 71.1052
O=C(CCl)Nc1ccc(Cl)c(S(=O)(=O)N2CCCCC2)c1 [4-P14, 2-chloro-N-[4-chloro-3-(piperidine-1-sulfonyl)phenyl]acetamide] | 110.589
Cc1cc(C(=O)CCl)c(C)n1-c1ccc(C(F)(F)F)cc1 [10-J14, 2-chloro-1-{2,5-dimethyl-1-[4-(trifluoromethyl)phenyl]-1H-pyrrol-3-yl}ethan-1-one] | 98.4999
CN1C(=O)Cc2cc(C(=O)CCl)ccc21 [10-G07, 5-(2-chloroacetyl)-1-methyl-2,3-dihydro-1H-indol-2-one] | 54.3931
CC(Cl)C(=O)Nc1cccc(Cl)c1 (stereo not drawn) [5-H22, 2-chloro-N-(3-chlorophenyl)propanamide] | 106.42
CCOc1ccc(C(=O)C(C)Cl)cc1 (stereo not shown) [10-G06, 2-chloro-1-(4-ethoxyphenyl)propan-1-one] | 103.331
Cc1ccc(C=C(C#N)C(=O)NCc2ccco2)o1 [8-P19, 2-cyano-N-[(furan-2-yl)methyl]-3-(5-methylfuran-2-yl)prop-2-enamide] | 80.6934

Compound | % of control remaining [%]
CC(Cl)C(=O)N(C)Cc1ccccc1 (stereo not shown) [6-I13, N-benzyl-2-chloro-N-methylpropanamide] | 78.87
CCn1cc(NC(=O)CCl)cn1.Cl [6-I15, 2-chloro-N-(1-ethyl-1H-pyrazol-4-yl)acetamide hydrochloride] | 98.4359
C=CC(=O)N1CCCCC(S(C)(=O)=O)C1 (stereo not shown) [2-E17, 1-(3-methanesulfonylazepan-1-yl)prop-2-en-1-one] | 92.6662
O=C(CCl)Cc1cc(Cl)cc(Cl)c1 [10-I15, 1-chloro-3-(3,5-dichlorophenyl)propan-2-one] | 20.7286
C=CC(=O)N(CC)Cc1nc2ccsc2c(=O)[nH]1 [3-P16, N-ethyl-N-({4-oxo-3H,4H-thieno[3,2-d]pyrimidin-2-yl}methyl)prop-2-enamide] | 108.146
Cc1cccc2nc(C3CCN(C(=O)C(C)Cl)CC3)oc12 (stereo not drawn) [7-M12, 2-chloro-1-[4-(7-methyl-1,3-benzoxazol-2-yl)piperidin-1-yl]propan-1-one] | 63.8361
CC(Cl)C(=O)N1CCc2ncccc2C1 (stereo not drawn) [7-I19, 2-chloro-1-(5,6,7,8-tetrahydro-1,6-naphthyridin-6-yl)propan-1-one] | 77.5814
CC(Cl)C(=O)Nc1ccccc1Sc1ccccc1 (stereo not shown) [6-H10, 2-chloro-N-[2-(phenylsulfanyl)phenyl]propanamide] | 56.4224
O=C(CCl)c1ccc(Cl)c(Cl)c1 [10-L16, 2-chloro-1-(3,4-dichlorophenyl)ethan-1-one] | 0
O=C(CCl)Cc1cccc(Cl)c1 [10-E17, 1-chloro-3-(3-chlorophenyl)propan-2-one] | 7.481
CC(Cl)C(=O)Nc1cc([N+](=O)[O-])ccc1Cl (stereo not drawn) [6-I14, 2-chloro-N-(2-chloro-5-nitrophenyl)propanamide] | 87.6671
CCN(CC)S(=O)(=O)c1cccc(NC(=O)CCl)c1 [4-M07, 2-chloro-N-[3-(diethylsulfamoyl)phenyl]acetamide] | 105.931
COc1cc(Cl)c(C)cc1N1C(=O)C=CC1=O [10-B15, 1-(4-chloro-2-methoxy-5-methylphenyl)-2,5-dihydro-1H-pyrrole-2,5-dione] | 23.534
Cc1cc(C(=O)CCl)c(C)n1-c1cccc([N+](=O)[O-])c1 [10-B16, 2-chloro-1-[2,5-dimethyl-1-(3-nitrophenyl)-1H-pyrrol-3-yl]ethan-1-one] | 67.329
C=CC(=O)NCCc1ccn(-c2ccc(F)cc2)n1 [2-P03, N-{2-[1-(4-fluorophenyl)-1H-pyrazol-3-yl]ethyl}prop-2-enamide] | 113.818
CCN(CC)c1ccc(NC(=O)CCl)cc1 [6-N10, 2-chloro-N-[4-(diethylamino)phenyl]acetamide] | 90.5489
COc1ccc(C2=NN(C(=O)CCl)C(c3ccco3)C2)cc1 (stereo not drawn) [4-N19, 2-chloro-1-[5-(furan-2-yl)-3-(4-methoxyphenyl)-4,5-dihydro-1H-pyrazol-1-yl]ethan-1-one] | 106.103
